Data published in PubChem BioAssay AID488835 (Broad Institute, 2010).
The campaign covered roughly 1,400 compounds. About 140 (10%) were called active.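 Rule for the calls: active = Half-maximal inhibitory dose from the fit at or below ten times the top valid tested dose; inconclusive = Invalid fit, or flat curve showing 30 to 70% inhibition; inactive = the rest.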 A selection follows. Results with a measured potency or affinity are listed apart.

biological target: Lysine-specific demethylase 4C (Homo sapiens) (UniProt Q9H3R0); experiment: inhibition of JMJD2C H3K9me3 demethylation – biochemical, DELFIA europium, cherry-picked samples, dose response (AID 488835); settings: GST-JMJD2C(1-420); series mostly up to 6 µM; activity change, negative = inhibition: at the top concentration;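 note: signal is the H3K9me2 demethylation product detected by a dimethyl-specific antibody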
Sequence (Q9H3R0 1-420 limits assumed): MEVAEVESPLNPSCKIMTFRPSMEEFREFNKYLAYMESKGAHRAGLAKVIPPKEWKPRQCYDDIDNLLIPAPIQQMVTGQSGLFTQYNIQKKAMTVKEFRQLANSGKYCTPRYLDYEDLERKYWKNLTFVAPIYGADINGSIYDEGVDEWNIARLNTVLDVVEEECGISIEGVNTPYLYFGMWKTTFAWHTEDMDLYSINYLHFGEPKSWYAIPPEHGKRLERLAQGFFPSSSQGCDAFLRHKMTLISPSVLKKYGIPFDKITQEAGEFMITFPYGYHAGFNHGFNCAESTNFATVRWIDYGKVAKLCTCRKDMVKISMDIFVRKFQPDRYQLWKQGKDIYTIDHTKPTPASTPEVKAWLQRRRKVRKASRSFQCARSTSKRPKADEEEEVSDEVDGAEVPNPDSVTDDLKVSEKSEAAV

Activity change, negative = inhibition, inactive:
O=C(NCCCN1CCCC1=O)c1cc(-c2cccnc2)nc2ccc(Cl)cc12 1.3%
CCCC(=O)NC(c1cccs1)c1cc(Cl)c2cccnc2c1O (configuration not stated) -4.81%
COc1ccc(CN2CCNC(=O)C2CC(=O)NCc2csc(C(C)C)n2)c(OC)c1 (configuration not stated) -5.09%
Cc1ccc(C2=[N+]([O-])C(C)(C)CC2)cc1 6.51%
O=C(/C=C/c1cccs1)NC1CCS(=O)(=O)C1 (configuration not stated) -6.7%
CCOC(=O)c1c(NC(=O)C2CCCO2)sc2c1CCC2 (configuration not stated) 0.617% [at 1.6 µM]
CC(C)(C)NC(=O)C1CCN(C(=O)c2ccc(Br)cc2)CC1 3.64%
CC1=C(C#N)C(Nc2ccc(C)cn2)(C(F)(F)F)C(=O)N1 (configuration not stated) 2.37%
Cc1ccccc1C(=O)Nc1ccccc1C(=O)NC1CC1 5.56%
Cc1csc(SCC(=O)Nc2ccccc2C)n1 2.73%
N/C(=N\NC(=O)c1ccc(Cl)cc1)c1cnccn1 -1.36%
CCCc1c(NC(=O)Nc2ccc(F)cc2)cnn1-c1ccccc1 7.81%
CC1CCN(c2ccc3c(c2)S(=O)(=O)c2cccc(C(=O)NC4CC4)c2C3=O)CC1 7.81%
CCOC(=O)CCC(=O)NCc1ccc2c(c1)cc(C)n2C 7.23%
CCN(c1ccc(NC(=O)CCNC(=O)c2ccco2)cc1)C(C)C 7.29%
Cc1c(C2Nc3ccccc3NC3=C2C(=O)CC(C)(C)C3)cnn1C (configuration not stated) -10.9%
CCOc1cccc(SCc2noc(C(=O)NC(C)C)c2C(=O)O)c1 2.92%
Cc1sc2ncnc(NCCCO)c2c1C 5.97%
Cc1sc2c(c1C)C(=O)/C(=C\Nc1ccccn1)S(=O)(=O)N2C 8.06%
CCN(C[C@H]1N[C@@](CC)(C(=O)OC)[C@H]2C(=O)N(C)C(=O)[C@@H]12)S(=O)(=O)c1ccc(C(F)(F)F)cc1 5.54%
CCN(C[C@H]1N[C@@](Cc2ccccc2)(C(=O)OC)[C@H]2C(=O)N(Cc3ccccc3)C(=O)[C@@H]12)S(=O)(=O)c1ccccc1 1.11%
Cc1ccc(-n2c3nc(=O)[nH]c(=O)c-3cc3c(C)nn(-c4ccccc4)c32)c(C)c1 2.71%
O=C1CC2C(=O)NCCN2C(=NC(=O)c2ccccc2)N1 (configuration not stated) 2.42% [at 1.6 µM]
CCSc1nnc(-c2cccc(S(=O)(=O)N(CC)CC)c2)n1Cc1ccccc1 4.36%
Cc1ccc(-c2csc3nc(C)n(-n4c(C)ccc4C)c(=O)c23)o1 -2.47%
CN(C)CCOc1ccc(-c2c(-c3ccccc3)sc3ccccc23)cc1 1.19% [at 1.6 µM]
COc1ccc(-c2n[nH]c(=S)n2C2CCCCC2)cc1 5.73%
Cc1nc(-c2ccc(C(=O)N3CCCC3)cc2)cs1 -1.97%
Fc1ccc(-c2csc(Nc3ccccn3)n2)cc1 -16.8%
COc1ccc(OC)c(Nc2nc(-c3cccs3)cs2)c1 -4.95%
NC(=O)C1CCN(c2nc(-c3ccc4c(c3)OCCO4)cs2)CC1 -1.63%
OCC1=C[C@@H](O)[C@@H]2C=CO[C@@H](O[C@@H]3O[C@H](CO)[C@@H](O)[C@H](O)[C@H]3O)[C@H]12 -3.31%
COc1ccc2[nH]c(=O)c(CN(CCCN(C)C)C(=O)Nc3ccc(F)cc3)cc2c1 9.27%
N#Cc1ccc(OCC(=O)Nc2ccccc2NS(=O)(=O)c2cccs2)cc1 1.65%
CC(=O)C[C@@H](O)CC(=O)[C@H]1OC(=O)[C@H](C)C/C=C\Cc2ccccc21 7.11%
Cc1cccc(C)c1NC1=NC(=S)N(c2ccc(C(=O)O)cc2)C12CCCCC2 1.15%
O=C(COc1ccc(Cl)cc1)NCCCn1ccnc1 3.44%
O=C(OCCCOC(=O)c1ccc(Br)o1)c1ccc(Br)o1 6.94%
CN(C)S(=O)(=O)c1ccc(N2CCCC2)c(C(=O)Nc2nc3ccc(F)cc3s2)c1 0.98%
COc1ccc2cc(Br)ccc2c1CC(=O)NCCCN1CCOCC1 7.11%
CSCCC(NS(=O)(=O)c1ccc2ccccc2c1)C(=O)O (configuration not stated) 2.69%
Cn1c(=O)[nH]c(=O)c2[nH]c(NCCCN3CCOCC3)nc21 -6.83%
CCOC(=O)N1CCN(c2ccc(F)cc2[N+](=O)[O-])CC1 2.68%
NC(=O)CC(NC(=S)NCc1ccccc1)C(=O)O (configuration not stated) 2.62%
O=C(c1ccc2c(c1)OCO2)N1CCCN(C(=O)c2ccc3c(c2)OCO3)CC1 -1.3%
COc1ccc(CC(=O)Nc2ccc(/C(C)=N/NC(=O)c3cccc([N+](=O)[O-])c3)cc2)cc1 -4.82%
O=C(NCC(=O)N1CCCCC1)c1sc2ccccc2c1Cl 0.7%
c1cc2c(cc1C1CCCCC1)c1c3n2CCCNC3CCC1 (configuration not stated) -0.182%
COC(=O)c1cc(S(=O)(=O)NCCCN2CCCC2=O)cn1C 2.12%
O=[N+]([O-])c1ccc(N2CCN(S(=O)(=O)c3ccc(Cl)cc3)CC2)cc1NCc1cccnc1 -4.65%
C=CCNC(=O)c1ccc(S(=O)(=O)CC)c(Cl)c1Cl 2.45%
COC(=O)C1CCN(C(=O)COC(=O)COc2ccc(C#N)cc2)CC1 2.04%
COc1cccc(NC(=S)/C(=C(\[O-])c2ccc(C)c([N+](=O)[O-])c2)[n+]2ccccc2)c1 -5.3%
O=C(CSc1nnc(CNC(=O)c2cccs2)o1)c1ccccc1 3.92%
Cn1nnnc1SCC(=O)NCC(=O)c1ccccc1 6.65%
NCc1nc(-c2ccc(Cl)cc2)no1 7.79%
CCS(=O)(=O)Nc1ccc(C2=NN(C(=O)c3ccco3)C(c3ccc(C)cc3)C2)cc1 (configuration not stated) -8.78%
CC(CN1CCCC1)OC(=O)COc1ccccc1 (configuration not stated) 0.741%
COc1ccc(C(=O)NC2CC3CCCC(C2)N3Cc2ccccc2)cc1 (configuration not stated) 5.72%
O=C(NC1CCN(S(=O)(=O)c2ccc(F)cc2)CC1)c1ccc(F)cc1 0.599%
CCN(CC)S(=O)(=O)c1ccc(N2CCOCC2)c(NC(=O)c2ccc3c(c2)OCCO3)c1 4.55%
Oc1ccccc1N1CCN(C(=S)NCc2ccccc2)CC1 3.28%
O=C(O)CCNc1ccc2c(c1)OCCO2 2.97%
COc1ccc(S(=O)(=O)Nc2cccc3c2O[C@H](CN(C)Cc2ccc(C(=O)O)cc2)[C@@H](C)CN([C@H](C)CO)C3=O)cc1 5.64%
CC(C)(C)C1CCc2[nH]c3ccccc3c(=O)c2C1 (configuration not stated) -8.54%
Cc1cc(=O)[nH]c(SCC(=O)Nc2ncc(S(=O)(=O)c3ccc([N+](=O)[O-])cc3)s2)n1 9.14%
CCn1c(=O)c(C(=O)NCCc2ccc(Cl)cc2)c(O)c2ccccc21 -3.1%
